Assay results published in PubChem BioAssay (NCATS).
Inconclusive results are not listed. Entries that show only a call come without a potency. The source made the active and inactive calls. The call rests on the fitted dose curve; in most records, active means well fitted inhibition curve with a large enough effect; inconclusive means small, poorly fitted or top-dose-only effect; inactive means flat fitted curve, though single readings scatter.

System: Zika virus NS2B-NS3 protease
Test: Primary screen GU AMC qHTS for Zika virus inhibitors (AID 1347154); further: nearly all actives have a fitted effect of over 70% in size
Conditions: Zika NS2B-NS3 unlinked protease, AMC fluorogenic substrate; series mostly up to 54.1 µM
Description: Avindra Nath, Ph.D., National Institute of Neurological Disorders and Stroke (NINDS), Bethesda, MD
Radhakrishnan Padmanabhan, Ph.D., Georgetown University (GU), Washington D.C.
Zika Virus causes congenital defects, including microcephaly and is associated with Guillain-Barre syndrome, eningoencephalitis and myelitis in infected adult. […] Using a target-based approach, we hope to establish a screening paradigm to uncover novel, cell-active NS2B-NS3 protease (Zika Virus) specific inhibitors from NCATS' collection of small molecules using qHTS.
Early Translation Branch (ETB)
National Center for Advancing Translational Sciences (NCATS), Rockville, MD
National Institute of Health (NIH), Bethesda, Maryland
Padmanabhan lab provided the NS2B hydrophilic domain and NS3 protease domain in a noncovalent complex used for the unlinked assay. Control compound aprotinin is obtained from Thermo Scientific (#78432; Waltham, Massachusetts). NS2B-NS3 AMC substrate (Bz-Nle-Lys-Arg-Arg-AMC; Nle-KRR-AMC) purchased from Bachem (#I-1995; Torrance, CA). Ac-VKTGKR-AMC purchased from Genscript or Bachem, Ac-FAAGKR-AMC purchased from Genscript, Ac-GLVKRR-AMC purchased from Genscript, Ac-LKKR-AMC purchased from Genscript.
GU AMC unlinked NS2B-NS3 protease qHTS protocol
Briefly, 3 microL of Zika virus unlinked NS2B-NS3 protease (25 nM for linked final concentration), in assay buffer (10 mM Tris-HCl pH 8.0 with 0.01% Tween 20) was dispensed into a 1,536-well solid-bottom black plate (Greiner Bio One, Monroe, NC). […] Plates were then read immediately on a ViewLux High-throughput CCD imager (PerkinElmer, Waltham, MA) equipped with standard UV fluorescence optics (340(30) nm excitation, 450(20) nm emission) then incubated (room temperature, protected from light) for 15 minutes (~20% conversion). The change in fluorescence intensity over the 15-minute reaction period was normalized against no-inhibitor and no-enzyme controls and the resulting percent inhibition data were fitted to a 4-parameter Hill equation. Aprotinin was used as the intraplate control.

Row | SMILES | Potency
1 | Clc1ccc(C(OCCN2CCCCC2)c2ccccc2)cc1 (stereo not given) | inactive
2 | COP(=S)(OC)Oc1ccc(S(N)(=O)=O)cc1 | inactive
3 | C[N+]1(C)[C@@H]2CC[C@H]1CC(OC(=O)C(CO)c1ccccc1)C2 (stereo not given in full) | inactive
4 | Sc1ccccc1Cl | inactive
5 | O=C(CCl)c1ccc(Cl)cc1Cl | inactive
6 | ClCc1cccc(Cl)c1 | inactive
7 | C[C@@H]1CN(C2CCC(C#N)(c3ccc(F)cc3)CC2)CC[C@]1(C(=O)O)c1ccccc1 (stereo not given in full) | inactive
8 | CC(C(O)c1ccccc1)N(C)C/C=C/c1ccccc1 (stereo not given) | inactive
9 | CC(C)=CCN1CC[C@@]2(C)c3cc(O)ccc3C[C@@H]1[C@@H]2C | inactive
10 | C[C@]12Cc3nonc3C[C@@H]1CC[C@@H]1[C@@H]2CC[C@@]2(C)[C@H]1CC[C@]2(C)O | inactive
11 | CC(CC(C#N)(c1ccccc1)c1ccccc1)N(C)C (stereo not given) | inactive
12 | CN(C)CCc1c[nH]c2cccc(O)c12 | inactive
13 | COc1cc(N)c(Cl)cc1C(=O)NC1CN2CCC1CC2 (stereo not given) | inactive
14 | CCCCCCCCCCCC[N+](C)(C)CCOc1ccccc1 | inactive
15 | O=C(N[C@H]1N=C(c2ccccc2F)c2cccc3c2N(CC3)C1=O)c1cc2ccccc2[nH]1 | inactive
16 | CN(C)CCc1c[nH]c2ccccc12 | inactive
17 | CN(C)C(=O)Oc1cc(OC(=O)N(C)C)cc(C(O)CNC(C)(C)C)c1 (stereo not given) | inactive
18 | CCOC(=O)NC(O)C(Cl)(Cl)Cl (stereo not given) | inactive
19 | COc1cc(C[C@@H](C)N)c(OC)cc1C | inactive
20 | CCCCC1C(=O)NC(=O)N(C2CCCCC2)C1=O (stereo not given) | inactive

Row | SMILES | Potency
21 | CCN(Cc1ccc(Cl)nc1)/C(=C/[N+](=O)[O-])NC | inactive
22 | CCOC(=O)c1cncn1C(C)c1ccccc1 (stereo not given) | inactive
23 | CCOC(=O)C1(c2ccccc2)CCN(CCc2ccc(N)cc2)CC1 | inactive
24 | CCN1CCCC1CNC(=O)C(O)(c1ccccc1)c1ccccc1 (stereo not given) | inactive
25 | Cc1cccc(Cc2cnc[nH]2)c1C | inactive
26 | CNC(=O)Oc1cccc2ccccc12 | inactive
27 | CC(=O)OC1(c2ccccc2)CCN(CCc2ccccc2)CC1 | inactive
28 | CC#C[C@]1(O)CC[C@H]2[C@@H]3C[C@H](C)C4=CC(=O)CC[C@]4(C)[C@H]3CC[C@@]21C | inactive
29 | CCC1(c2cccc(O)c2)CCCCN(C)C1 (stereo not given) | inactive
30 | CC(Cc1ccccc1)NCc1ccccc1Cl (stereo not given) | inactive
31 | C1CN2CCC1CC2 | inactive
32 | COc1ccc2c3c1O[C@H]1[C@@H](O)C=C[C@H]4[C@@H](C2)N(C)CC[C@@]341 | inactive
33 | CC[C@H]1C[C@@H]2C[C@H]3c4[nH]c5ccc(OC)cc5c4CCN(C2)[C@@H]13 | inactive
34 | COP(=O)(OC)C(O)C(Cl)(Cl)Cl (stereo not given) | inactive
35 | CC[C@]1(O)CC[C@H]2[C@@H]3CCC4=CCCC[C@@H]4[C@H]3CC[C@@]21C | inactive
36 | C=CCOC(Cn1ccnc1)c1ccc(Cl)cc1Cl (stereo not given) | inactive
37 | CC(C)NCC(O)c1ccc(N)c(C#N)c1 (stereo not given) | inactive
38 | C[C@]12C=CC(=O)C=C1CC[C@@H]1[C@@H]2CC[C@@]2(C)[C@H]1CC[C@]2(C)O | inactive
39 | O=c1n(Cl)c(=O)n(Cl)c(=O)n1Cl | inactive
40 | CN1C2CCC(C)(C)C1CC(OC(=O)C(O)(c1cccs1)c1cccs1)C2 (stereo not given) | inactive
